High-throughput results deposited in PubChem BioAssay by National Center for Advancing Translational Sciences (NCATS).
USP1-UAF1 inh – USP1/UAF1 (human) deubiquitinase inhibition; O94782; recombinant USP1/UAF1, Ub-Rhodamine cleavage fluorescence; Potency, µM (top dose mostly 57.1 µM), actives largely listed as inhibitors; actives 0.23% (n = 390,000); AID 743255; active = well fitted inhibition curve with a large enough effect; inconclusive = small, poorly fitted or top-dose-only effect; inactive = no such curve, though single readings can be large or run the other way; also: nearly all actives have a fitted effect of over 60% in size
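In this screen, compounds sit with the deubiquitinase complex (1nM) for 15 min at room temperature before Ub-Rho is added at 150nM final. Fluorescence rise is then followed for 6 reads every 60 seconds.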
TRHR enhancer – allosteric enhancers of human TRH receptor | TRHR cells, fluo-8 calcium fluorescence, EC20 TRH enhancement | enhancement, % at 2 µM | actives 0.66% (n = 360,000) | AID 493056; in the data active = enhancement above about 30%
Target sequence (P34981 whole entry, looked up): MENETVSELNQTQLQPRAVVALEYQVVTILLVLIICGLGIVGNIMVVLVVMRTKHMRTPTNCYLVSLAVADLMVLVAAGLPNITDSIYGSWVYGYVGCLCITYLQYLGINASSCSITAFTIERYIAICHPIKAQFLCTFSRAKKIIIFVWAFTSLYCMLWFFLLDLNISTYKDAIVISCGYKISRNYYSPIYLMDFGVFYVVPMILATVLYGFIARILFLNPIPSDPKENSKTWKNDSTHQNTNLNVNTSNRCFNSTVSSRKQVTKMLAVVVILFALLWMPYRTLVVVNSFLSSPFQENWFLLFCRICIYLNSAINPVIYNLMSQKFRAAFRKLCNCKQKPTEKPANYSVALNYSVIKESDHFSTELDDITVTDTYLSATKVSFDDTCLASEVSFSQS
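TRHR-expressing cells loaded with fluo-8 calcium dye were read kinetically (ex 480/em 530) during compound addition, then stimulated with an EC20 of TRH (10 nM final). Enhancement of the Gq-mediated intracellular calcium response was scored.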
D1 ag – human D1 receptor agonism; actives 1% (n = 360,000); HEK293 T-REx D1 cells, calcium flux, agonist mode; activation, % at 2 µM; AID 504660; P21728
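Inducible HEK293 T-REx D1 cells, force-coupled to calcium signalling, were plated at 4000 cells/well with tetracycline and held overnight at 30 C. After no-wash calcium dye loading, compound-evoked calcium rise over 180 s flagged agonists.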
D1 PAM – human D1 dopamine receptor positive modulation; HEK293 TREx D1 cells, calcium flux, dopamine EC20 potentiation; potentiation, % at 10 µM; actives 0.036% (n = 360,000); in the data active = potentiation above about 30%
D1 antagonist – blocks dopamine activation of the human D1 receptor. HEK293 TREx D1 cells, calcium flux, dopamine EC80; active compounds read low. actives 3.2% (n = 360,000). activity change, negative = inhibition, % at 10 µM. P21728; in the data active = activity change below about -30%
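Cells carrying a force-coupled, tetracycline-inducible human D1 receptor report calcium flux. Each well gets a 10 s baseline, compound with 180 s monitoring, then an EC80 dopamine stimulus with a second 180 s kinetic read.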
TRHR ag – activates the human TRH receptor; TRHR cells, calcium flux fluo-8, FDSS agonist mode; activation, % at 2 µM; actives 0.18% (n = 360,000)
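Fluo-8-loaded TRHR cells; 10 s baseline, compound added, kinetic Ca2+ fluorescence read 1/s, agonist mode.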
Of the large screens only hits and unclear results are named; the others gave an inactive call; ! = not active in a repeat. Only some compounds are listed: those with a hit (about 4.4% of all), similar ones and a draw of the others. Rule as the data show it, unless noted: active = activation above about 30%; inactive = the rest.

CC1CCc2c(sc3nnn(Cc4ccc(F)cc4)c(=O)c23)C1 (centres undefined)	D1 antagonist -44.5
CCOc1ccccc1CNC(=O)C1=C(C)C(=O)OC12CCN(C(C)=O)CC2	none
C/C(=N\NC(=O)c1nnn(-c2nonc2N)c1-c1cccs1)c1ccc(C)cc1	D1 ag 87
O=C(C1CCC1)N1CCCc2cc(S(=O)(=O)Nc3ccc(F)cc3)ccc21	none
Cc1ccc(CN2CCN(C3CCN(C(=O)c4ccccc4)CC3)C(=O)C2=O)cc1	none
Cc1cccc(CCn2c(=O)c3ccccc3n(CC(=O)Nc3ccccc3F)c2=O)c1	none
Cc1ccc(N=C(NOCc2ccc(Cl)cc2Cl)c2nonc2N)c(C)c1	none
COc1cc(OC)c(NC(=O)C2CCCN(c3ncnc4c3nc3n4CCCCC3)C2)cc1Cl (centres undefined)	USP1-UAF1 inh inconclusive, TRHR enhancer 33
Cc1ccc(C)c(-n2nnc(-c3nc(-c4ccc(Cl)cc4)no3)c2N)c1	none
CC(OC(=O)c1cc2ccccc2cc1O)C(=O)Nc1ccc(S(N)(=O)=O)cc1 (centres undefined)	none
Cc1cnc(C(=O)OCC(=O)c2ccc(F)cc2)cn1	none
COC(=O)c1cccc(CN2C(=O)SC(Nc3ccc(Cl)cc3)C2=O)c1 (centres undefined)	D1 antagonist -32
O=C(O)c1cc(O)c2c(c1)[C@H]([C@H]1c3cc(C(=O)O)cc(O)c3C(=O)c3c(O[C@@H]4O[C@H](CO)[C@@H](O)[C@H](O)[C@H]4O)cccc31)c1cccc(OC3O[C@H](CO)[C@@H](O)[C@H](O)[C@H]3O)c1C2=O (some centres undefined)	USP1-UAF1 inh 7.1µM
CCOc1ccc(CNC(=O)CS(=O)(=O)c2cccc3nsnc23)cc1	none
CCOc1ccc(-n2cc(-c3ccccc3)c3c(=S)nc[nH]c32)cc1	none
COc1cccc2c1C(=O)c1c(O)c3c(c(O)c1C2=O)C[C@@](O)(C(=O)CO)C[C@@H]3O[C@H]1C[C@H](N)[C@H](O)[C@H](C)O1	USP1-UAF1 inh 32µM, D1 ag 34
Cc1cc([N+](=O)[O-])nn1CCCC(=O)Nc1ccc(Cl)cc1Cl	D1 antagonist -38.5
Cc1cccc(NC(=O)CSc2nc3c([nH]c4ccccc43)c(=O)n2C)c1C	D1 antagonist -51
CC(=O)c1ccc(NC(=O)c2ccc3c(c2)N(Cc2cccc(Cl)c2)C(=O)c2ccccc2S3(=O)=O)cc1	USP1-UAF1 inh inconclusive, TRHR enhancer 30
Cc1ccc2c(c1)-c1c(c(C(=O)N3CCN(c4cc(C)ccc4C)CC3)nn1C)CS2	none
O=C(CN1C(=O)c2ccccc2C1=O)NC1CCCCCC1	TRHR enhancer 33
CCC(=O)Nc1ccccc1-c1nc2ccccc2n(C(C)C(=O)Nc2ccc(OC)cc2)c1=O (centres undefined)	D1 antagonist -31
CCCCCCOc1ccc(C2C(=O)N(C3CCCCC3)CC(=O)N2CCCC)cc1 (centres undefined)	none
Cn1nnnc1Sc1ncnc2scc(-c3cc4ccccc4o3)c12	D1 antagonist -44.1! (no result: USP1-UAF1 inh)
O=C(/C=C/c1cccc([N+](=O)[O-])c1)N1CCN(c2ccccc2F)CC1	D1 antagonist -58.4
CCCCC1CCC(C(=O)N2CC(=O)Nc3ccc(F)cc3C2c2ccc(F)cc2)CC1 (centres undefined)	none
CC(C)NS(=O)(=O)c1ccc(NC(=O)C(C)OC(=O)CCCOc2ccccc2)cc1 (centres undefined)	TRHR enhancer 30
CC(NC(=O)CNC(=O)c1ccco1)c1ccccc1 (centres undefined)	USP1-UAF1 inh inconclusive
COc1cc(OC)c(NC(=O)c2cc(C)nc3c2c(C)nn3-c2ccc(C)cc2)cc1Cl	none
Cc1ccc(NC(=O)Cn2c(=O)n(CCC(=O)NCc3ccc4c(c3)OCO4)c(=O)c3sccc32)c(C)c1	D1 antagonist -34
CCN(C(=O)Cn1nc(Cc2ccncc2)c2ccccc2c1=O)c1ccc(OC)cc1	none
CCOc1ccc(NC(=O)N2CC3CCCN3c3ccccc32)cc1 (centres undefined)	none
Cc1ccc2sc(N(CCCN(C)C)C(=O)CN3C(=O)c4ccccc4C3=O)nc2c1C	D1 ag 46
Cc1nn(-c2ccccc2)c(Cl)c1/C=N/NC(=O)c1ccncc1	none
COc1ccc([C@]23Cc4cc(C#N)ccc4[C@H](O2)c2c(cc(C)n(Cc4ccccc4)c2=O)O3)cc1	none (no result: USP1-UAF1 inh)
CCOC(=O)c1c(-c2ccccc2)oc2ccc(O)cc12	none
Cc1ccc(C(C)C)c(OCCNCc2ccccc2)c1	D1 ag 53
COc1ccc(C2CC(c3cccc(C)c3)n3nc(N)nc3N2)cc1 (centres undefined)	D1 antagonist -30.9
CCc1cccc(C)c1NC(=O)c1ccccc1	none
COc1cccc(-c2nnc(SCC(=O)NC3CCS(=O)(=O)C3)n2C)c1 (centres undefined)	D1 antagonist -35.2
Cc1cccc(CC(=O)c2c[nH]c3ccccc23)c1	TRHR enhancer 31
Cc1cc(NC(=O)Cn2c(=O)oc3cc(S(=O)(=O)N4CCCC4)ccc32)ccc1Br	none
CCOC(=O)c1ccc(NC(=O)CSc2c(C(C)C)cnc3c2c(=O)n(C)c(=O)n3C)cc1	none
CCOc1ccc(OCC)c(Nc2nc3ccc(Cl)cc3n3cnnc23)c1	D1 antagonist -36.5
Cc1cccc2sc(N(CCCN(C)C)C(=O)c3ccc(C(=O)c4ccccc4)cc3)nc12	D1 antagonist -31
CCOC(=O)c1c(C)c(-c2ccccc2)n(CC(=O)Nc2cc(C)cc(C)c2)c1C	none
C=CCNC(=O)c1ccc(CN2CCC(Cc3ccccc3)CC2)cc1	D1 antagonist -58
CC(Oc1ccc(C#N)cc1)C(=O)c1ccc(F)c(F)c1 (centres undefined)	D1 antagonist -35
CC1CC(N(C(=O)c2ccc(Cl)cc2)c2ccccc2)c2ccccc2N1C(=O)c1ccco1 (centres undefined)	D1 antagonist -46
CC(=O)C(N=Nc1ccccc1)(Sc1nnc(-c2ccccc2)n1-c1ccccc1)C(=O)Nc1ccccc1 (centres undefined)	none
O=C(C1CC1)N1CCc2cc(Br)cc(S(=O)(=O)Nc3ccc(C(F)(F)F)cc3)c21	none
O=C(Nc1ccc(Cc2ccncc2)cc1)c1ccc(N2CCOCC2)c([N+](=O)[O-])c1	D1 antagonist -44
O=C(N/N=C/c1ccc(Cl)cc1Cl)c1ccncc1	none
CC(=O)c1c(O)cc(O)c(C(C)=O)c1O	D1 antagonist -45.3
CCN(CC)CCN(C(=O)c1cccc(N2C(=O)CCC2=O)c1)c1nc2cc3c(cc2s1)OCO3	none
Cc1cc2nc(-c3ccc(OCc4ccccc4C)cc3)cc(C(F)(F)F)n2n1	none
CCOC(=O)C1CCC(CN(Cc2cccc(Br)c2)S(=O)(=O)c2ccc(C)cc2)CC1 (centres undefined)	D1 ag 32
COc1ccc2c(CC(=O)Nc3c(C)n(C)n(-c4ccccc4)c3=O)coc2c1	none
O=C(c1nc(-c2ccc(Cl)cc2)n2c1CCCCC2)N1CCN(c2ccccc2F)CC1	USP1-UAF1 inh inconclusive
CCOC(=O)c1ccc2c(c1)nc(SCC(=O)N1CCCCC1)n2CC	none
CCOc1ccc(-c2c(C(=O)N/N=C(\C)c3ccco3)nnn2-c2nonc2N)cc1	none
CCN(CC)C(=O)C1CCCc2c1[nH]c1ccc(Cl)cc21 (centres undefined)	USP1-UAF1 inh inconclusive
Fc1c(F)c(C(F)(F)F)c(F)c(F)c1N/N=C\c1cccs1	D1 antagonist -34
COc1ccc(NC(=O)c2cnc(SCC(=O)Nc3nc4ccc(C)cc4s3)n(C)c2=O)cc1	none (no result: D1 antagonist)
Cc1ccc(N2CCN(Cc3nnc(-c4ccccc4F)o3)CC2)c(C)c1	D1 antagonist -50
COc1cc(Cl)c(CC(=O)c2c[nH]c3ccccc23)cc1OC	none
